Data published in PubChem BioAssay AID605 (National Center for Advancing Translational Sciences (NCATS), 2007).
Screen size: about 71,000 compounds; about 35 (0.05%) were called active. Calls come from the whole dose curve; as a rule, active = well fitted curve in the direction sought with a large enough effect; inconclusive = small, poorly fitted or top-dose-only effect, or effect the other way; inactive = flat fitted curve, though single readings scatter. A selection follows.

biological target: tRNA threonylcarbamoyladenosine biosynthesis protein TsaE (Escherichia coli (strain K12)) (UniProt P0AF67); experiment: qHTS Assay for Inhibitors of YjeE; settings: purified YjeE enzyme, qHTS inhibition assay
Protocol: NIH Molecular Libraries Screening Centers Network [MLSCN]
NIH Chemical Genomics Center [NCGC]
Assay Provider: Eric Brown, McMaster University
YjeE is an essential E.coli protein of unknown function that binds adenosine diphosphate (ADP). A complex of YjeE and BODIPY Texas Red-labeled ADP probe (Invitrogen, catalog number A22359) is incubated with library members. Inhibitors of YjeE-ADP binding are detected by a decrease in the fluorescence polarization (FP) of the fluorophore. Purified YjeE was supplied by Chand Mangat and Eric Brown, McMaster University.
NCGC Assay Protocol Summary:
2 uM probe/10 uM YjeE in columns 1, 2, 5-48. Titration of ADP control (from 40 mM, then 1:2) pin-transferred to top half of column 2. Column 1 and bottom half of column 2 are neutral.
Two and a half uL of reagents were dispensed to 1536-well Greiner black plates. Compounds and controls (20 nL) were transferred via Kalypsys PinTool. The plates were incubated for 15 min at room temperature, and then read on ViewLux (Perkin-Elmer) High-throughput CCD imager using BODIPY polarization filter set and 30 seconds exposure time. During dispense, reagent bottle was kept submerged into 4 deg C water bath and all liquid lines were covered with aluminum foil to minimize probe and protein degradation.
Keywords: NIH Roadmap, MLSCN, MLI, MLSMR, qHTS, NCGC, YjeE

outcome, inactive:
CCCCC(CC)CN (centres undefined), Cc1ccccc1Nc1nc(N)nc(CN2CCN(c3ccccn3)CC2)n1, COc1c(F)c(F)c(-c2csc(N)n2)c(F)c1F, COC(=O)[C@H]1C[C@@H]1[C@H](NC(=O)Oc1ccc(F)cc1)c1ccccc1, COC(=O)C(C)C1Sc2ccccc2NC1=O (centres undefined), CC(C)(CNCC(O)c1ccccc1)N1CCOCC1 (centres undefined), Cc1cnc(CNc2ncncc2-c2ccccc2Cl)cn1, COc1ccc(C2C3=C(OC(C)=O)c4ccccc4C3=Nc3c2c(=O)n(C)c(=O)n3C)cc1 (centres undefined), Cn1c(-c2ccc(C(=O)c3ccccc3)s2)nc2ccccc21, COc1ccccc1-c1nc(C(F)(F)F)c(OC)o1, Nc1nc(N)c2[nH]c(CNc3ccc(C(=O)O)cc3)nc2n1, CCCc1nc2ccccc2c(=O)n1/N=C/c1ccc(O)c(O)c1, CC(C)[C@@H](CC(=O)N[C@@H]1CCNC[C@H]1C(=O)N[C@H](CC(=O)N[C@@H](CCC(=O)O)CC(=O)O)Cc1ccccc1)NC(=O)C[C@H](CO)NC(=O)[C@@H]1CNCC[C@H]1N, COc1ccc2nc(NC3=NCN(CC4CCCO4)CN3)nc(C)c2c1 (centres undefined), Cc1cc(OCC(=O)O)c(Cl)cc1Cl, Cc1cc(NC(=O)COC(=O)c2ccc(F)c(S(=O)(=O)N3CCOCC3)c2)no1, COc1ccc(C(=O)CSc2nccc(=O)[nH]2)cc1, CCOC(=O)c1ccc(NC(=O)CS(=O)(=O)c2cn(CC)c3ccccc23)cc1, Cc1cc(=O)[nH]c(SCC(N)=O)c1C#N, CSCCC(NC(=O)c1ccc(=O)n(C)n1)c1nc2ccccc2[nH]1 (centres undefined), O=C(NCc1ccc(Cl)cc1)c1cc2c(nc3sccn32)s1, CC(C)(C)NCC[C@@H](O)c1cc(C(F)(F)F)nc2c(C(F)(F)F)cccc12, COc1nc(Oc2ccc(=O)n(C)n2)nc(N(C)C)n1, CCCCNC(=O)CSc1nccn1Cc1ccccc1, C1CCC2OC2C1 (centres undefined), O=c1c(-c2cc(F)cc(F)c2)nc2cnc(Oc3ccccc3)nc2n1C[C@H]1CCCO1, CCOC(=O)c1ccc(NC(=O)CSc2nnc(COc3ccccc3OC)n2C)cc1, C[C@]1(C(=O)NCCc2c[nH]c3ccccc23)C=C[C@@H](Cc2ccccc2)N1C(=O)c1ccccc1, N#Cc1ccc(C(c2nnnn2CCc2ccccc2)N2CCCCCC2)cc1 (centres undefined), COc1ccc(N2C(=O)C3CCCN3C2c2cccs2)cc1 (centres undefined), COc1ccc(C)cc1S(=O)(=O)NC1CCCCC1, O=C1c2oc3ccccc3c(=O)c2C(c2cccc(O)c2)N1c1ccccn1 (centres undefined), CC(=O)CC(C)C, COC(=O)N1CCC2(CCCN(Cc3ccccc3OC)C2)CC1, COc1ccc(OC)c(Nc2nc(-c3ccc(O)c(O)c3)cs2)c1, FC(F)(F)c1ccccc1-c1cc(NCc2ccccc2)ncn1, CN1[C@@H]2CC[C@H]1CC(NC(=O)c1nn(C)c3ccccc13)C2 (some centres undefined), C[C@]12CC[C@@H]3C(=CCc4cc(O)ccc43)[C@@H]1CCC2=O, Cc1cc(=O)n(C)c(=O)n1CCCNc1ccccc1, CC(C)c1ccc2c([Si](C)(C)C)c3c(nc2c1)-c1cccc(=O)n1C3, COc1ccc(N2C(=O)CCC(C(=O)N(C)C3CCCCC3)C2c2ccc(OC)c(OC)c2)cc1 (centres undefined), C[N+](C)(CCCCCC[N+](C)(C)CCCN1C(=O)c2cccc3cccc(c23)C1=O)CCCN1C(=O)c2cccc3cccc(c23)C1=O, COc1ccc(Cl)cc1S(=O)(=O)N1CCN(CC(=O)C(C)(C)C)CC1, CN1CCN(S(=O)(=O)c2ccc3[nH]cc(C(=O)O)c(=O)c3c2)CC1, Cc1ccc(C)c(N2CCN(C(=O)CCc3nc4ccccc4[nH]3)CC2)c1, O=Cc1c(Cl)cccc1Cl, COc1cccc(N(CC(=O)Nc2cccc(N(C)S(C)(=O)=O)c2)S(C)(=O)=O)c1, COc1ccccc1NC1=NC2(CCCC2)N=C(N)N1, CCOc1ccc2[nH]c(=O)c(C(c3nnnn3CCOC)N3CCOCC3)cc2c1 (centres undefined), COC(=O)C1(C)C=CC2(CCCCC2)N1C(C)=O (centres undefined), CC/C=C/C/C=C/C/C=C/CCCCCCCC(=O)OCC, O=C(OC(C(=O)NC1CCCC1)c1ccc(F)cc1)c1ccno1 (centres undefined), O=c1cnc2cnc(Nc3ccccc3)nc2n1Cc1ccc(F)cc1, COCCn1c(SCC(=O)Nc2cc(Cl)ccc2OC)nc2c(c1=O)SC(C)C2 (centres undefined), C=C(C)c1cccc(C(C)(C)NC(=O)N2CCN(c3ncccn3)CC2)c1, O=C(Cl)c1ccccc1[N+](=O)[O-], CCOC(=O)CN(C(=O)CN1CCOCC1)c1ccc(Br)cc1, CC(C)NC(=O)N1CC[C@@]2(CCCN(C(=O)c3ccco3)C2)C1, S=c1[nH]nc(SCc2ccccc2Cl)c2[nH]cnc12, CSc1cccc(NC(=O)CSc2ccccc2)c1, Cc1ccc2oc(=O)c3cnn(CC(=O)N4CCN(c5ccccn5)CC4)c3c2c1, O=C(CNS(=O)(=O)c1cccc(C(F)(F)F)c1)Nc1ccccc1F, COC(=O)[C@@]1(Cc2ccccc2)[C@H]2c3cc(C(=O)N4CCCC4)n(Cc4ccc(C)o4)c3C[C@H]2CN1C(=O)c1ccccc1, COc1ncc2nc(-c3ccc(Cl)cc3)c(=O)n(C)c2n1, CC(c1ccco1)N(C(=O)c1ccc(S(=O)(=O)N2CCCCC2)cc1)c1ccccn1 (centres undefined), CC(C)NS(=O)(=O)c1ccc(OCC(=O)Nc2ccc3c(c2)OCCO3)cc1, Cc1ccc(-n2c(SCC(=O)Nc3ccc4c(c3)OCO4)nnc2-c2ccoc2C)cc1, CCOC(=O)NC(C(F)(F)F)(C(F)(F)F)P(=O)(c1ccccc1)c1ccccc1, CCCC(=O)N1c2ccc(-c3csc(N)n3)cc2CC1C (centres undefined)
